Where “and” joins values, the source holds several entries; their conditions need not be identical. Identical values can stand only once. In all, about 370,000 compounds went through this assay and about 2,300 (0.62%) were called active. Only a selection was taken, and actives are over-represented in it overall. A number with no mark means an inactive call.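 Rule for the calls: active = lowest replicate activation of at least 40%, so every replicate reaches that level; inactive = the rest.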
Assay: primary screen for activators of insulin secretion dependent on glucose, INS-1E cells, GLuc reporter luminescence (AID 743287);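 note: 0% = median of neutral control wells and 100% = median of IBMX positive control wells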
Settings: INS-1E GLuc reporter insulin secretion, 2-3 h, at 16.6 µM, hits give high values

Compound | activation
O=C(Nc1ccc(CN2CCOCC2)cc1)c1cc(Cl)ccc1Cl | -0.035%
CCOc1ccc(CCNC(=O)COC(=O)c2c(OC)cccc2OC)cc1OCC | 19.6%
CNC[C@@H]1Oc2ccc(N(C)C)cc2CC(=O)N(C)C[C@@H]1C | 2%
COc1ccc(CCNC(=O)c2nnc(CS(=O)(=O)c3ccccc3)o2)cc1OC | 6.41%
Clc1ccc(Cl)c(Oc2ccc(Oc3nc(Cl)ccc3Cl)cc2)n1 | 43.2% (active)
COc1ccc(Cc2nnc(SCC(=O)Nc3ccc(C)c(C)c3)o2)cc1OC | 71.9% (active)
COc1ccc(CCNC(=O)CS(=O)(=O)Cc2nc(-c3ccc(C)cc3)oc2C)cc1OC | -11.8%
Cc1nc(N2[C@H](CO)[C@H](c3ccccc3)[C@H]2CNCC2CCC2)sc1C | 2.74%
CNC[C@H]1Oc2ccccc2CC(=O)N(C)C[C@H]1C | 13.7%
CCCN(C)C[C@@H]1OCCCC[C@H](C)Oc2ccc(NS(=O)(=O)c3ccc(C)cc3)cc2C(=O)N([C@H](C)CO)C[C@@H]1C | 7.05%
CCSc1ncnc2c(C#N)c3n(c12)CCCCC3 | 47.4% (active)
O=C(CSc1nc2[nH]ncc2c(=O)[nH]1)Nc1ccc(F)cc1 | 5.73%
CN1C(=O)c2cc(NC(=O)c3ccno3)ccc2OC[C@H]2O[C@@H](CC(=O)NCC(F)(F)F)CC[C@@H]21 | 19.2%
CCCCc1nc(NCCN)c(C#N)c2c1CSC(C)(C)C2 | 44.2% (active)
COc1ccc(C2OCC3(CO2)SC(=O)NC3=O)cc1OC (stereo unspecified) | 21.8%
C[C@@H]1CN([C@H](C)CO)S(=O)(=O)c2ccc(-c3ccccc3)cc2O[C@@H]1CN(C)CC1CC1 | 10.8%
C[C@@H]1CN([C@H](C)CO)C(=O)c2cccc(NC(=O)c3ccncc3)c2O[C@@H]1CN(C)S(=O)(=O)c1cn(C)cn1 | 8.83%
COC(=O)C1=C(C)N(Cc2cccc(C(F)(F)F)c2)C(=NCc2cccc(C(F)(F)F)c2)NC1c1ccccc1C(F)(F)F (stereo unspecified) | 23.9%
O=C(C[C@H]1C=C[C@H](NC(=O)Nc2cc(F)ccc2F)[C@@H](CO)O1)NCc1ccccn1 | 2.32%
Cc1ccc2c(C)c(C(=O)N(C)CCC3CCCCO3)oc2c1C (stereo unspecified) | 0.532%
Cc1nc(-c2ccc([N+](=O)[O-])cc2)c(-c2ccccc2)o1 | 97.9% (active)
COc1ccc(COC(=O)c2n[nH]c3ccccc23)cc1F | -12.2%
O=S(=O)(NCC[C@H]1CC[C@@H](NS(=O)(=O)c2cccc(Cl)c2)[C@@H](CO)O1)c1cccc(F)c1 | -5.04%
COCCNc1nc(N)c([N+](=O)[O-])c(NCCO)n1 | 17.8%

Compound | activation
O=C(C1CCCCC1)N1C[C@@H]2N[C@H](C1)C2c1ccc(-c2cccc(F)c2)cc1 (stereo partly specified) | 22.3% and -4.66%
Cn1ncc2c(N3CCCCC3)nc(NCCCO)nc21 | 60.1% (active)
Cc1cc(NCc2cccnc2)no1 | -3.31%
CCCCCc1c(Cc2ccccc2)ncn1CCc1ccccc1OC | 70% (active)
CN(C)C(=O)N1CCN(C(=O)[C@@H](Cc2ccccc2)NC(=O)[C@H]2O[C@@H](n3ccc(N)nc3=O)[C@H](O)[C@@H]2O)CC1 | 13.5%
COc1ccccc1CN1[C@@H]2CNC[C@H]1C2c1ccc(-c2cccc(C#N)c2)cc1 (stereo partly specified) | 0.586% and -8.29%
COc1ccc(S(=O)(=O)Nc2cccc3c2O[C@@H](CN(C)C(=O)Nc2cccc4ccccc24)[C@H](C)CN([C@@H](C)CO)C3=O)cc1 | -8.86%
CO[C@H]1CN(C)C(=O)c2cc(NS(C)(=O)=O)ccc2OC[C@@H](C)N(C(=O)NC(C)C)C[C@@H]1C | 8.6%
O=S(=O)(NCCc1ccc(Cl)cc1)c1cccs1 | -20.9%
C[C@H]1CN([C@@H](C)CO)C(=O)c2cccc(NC(=O)Nc3ccc(F)cc3)c2O[C@H]1CN(C)S(=O)(=O)c1cn(C)cn1 | 6.95%
CN(CC(=O)Nc1ccc(C(N)=O)cc1)S(=O)(=O)c1ccc2c(c1)OCCO2 | -7.44%
Cc1cc(C)c2oc(C(=O)Nc3ccc(S(=O)(=O)Nc4nccc(C)n4)cc3)cc(=O)c2c1 | 74.6% (active)
NC(Cc1ccccc1)c1csc(Nc2cc(Oc3ccccc3)ncn2)n1 (stereo unspecified) | -24.7%
O=C(Cc1ccncc1)N1CC[C@@H]2[C@@H](CO)Nc3ccc(C4=CCCCC4)cc3[C@@H]21 | 8.52%
C[C@@H]1CC=CC[C@H](c2ccc(F)cc2)NC(=O)[C@@H](Cc2ccccc2)N(C)C(=O)c2ccccc2O1 (mixture of isomers) | -20.2%
COc1ccccc1CNS(=O)(=O)c1cc(C(=O)NCc2ccccn2)c(Cl)cc1Cl | 4.38%
C[C@@H]1CN(C)C(=O)c2cc([N+](=O)[O-])ccc2O[C@@H]1CN(C)C(=O)OC(C)(C)C | 16%
CO[C@@H]1CN(C)C(=O)c2ccc(NS(=O)(=O)c3ccc(Cl)cc3)cc2OC[C@@H](C)N(C)C[C@H]1C | -6.5% and 12.1%
COc1ccc(-c2cnc3c(c2)C(=O)N([C@@H](C)CO)C[C@@H](C)[C@H](CN(C)C(=O)C2CCCCC2)O3)cc1 | -13.6%
CN(C)CC(=O)N[C@@H]1CC[C@H](CCn2cc(C3CCCC3)nn2)O[C@H]1CO | -11.3%
CCOc1cc(C(=O)OCC(=O)Nc2cccc(C)c2)ccc1OCC(=O)N1CCOCC1 | 7.48%
O=C(C[C@H]1C=C[C@H](NC(=O)c2cccc(F)c2)[C@@H](CO)O1)NCc1ccc(Oc2ccccc2)cc1 | 8.87%
COc1ccc(OC)c(NC(=O)c2cnn(-c3ccccc3Cl)c2NC(=O)c2ccco2)c1 | -0.082%
CC(C)NC(=O)N(C)C[C@@H]1Oc2ncc(C3=CCCCC3)cc2C(=O)N([C@H](C)CO)C[C@@H]1C | -12.5%

Compound | activation
C[C@H](CO)N1C[C@H](C)[C@H](CN(C)S(=O)(=O)c2ccccc2)Oc2ccc(NC(=O)Cn3cnnn3)cc2C1=O | 12.8%
COc1ccccc1CCn1cnc(-c2ccccc2)c1C(C)C | 40.3%
CC(C)NC(=O)N(C)C[C@H]1Oc2ccc(N(C)C)cc2CC(=O)N(C)C[C@@H]1C | 0.073%
C[C@H](CO)N1C[C@H](C)[C@@H](CN(C)C)Oc2ncc(-c3cccc(F)c3)cc2C1=O | -1.15%
CC(=O)Nc1ccc2c(c1)C(=O)N(C)[C@H]1CC[C@H](CC(=O)NCc3ccccc3Cl)O[C@H]1CO2 | -3.1%
C/C=C/c1ccc([C@@H]2[C@@H](CN(C)C(C)=O)N(C(=O)C3CC3)[C@H]2CO)cc1 | -3.3%
COc1ccc2c3c([nH]c2c1)[C@@H](CO)N(C(=O)NC(C)C)CC31CN(C(=O)C2CCCC2)C1 | 3.69%
CC(C)(C)Oc1ccccc1Nc1nc(NCCO)nc(N2CCCC2)n1 | -9.68%
Cc1ccc(S(=O)(=O)N(C)c2nc3ccccc3n3c(C(C)C)nnc23)cc1 | 66.1% (active)
O=C1N[C@H](c2ccccc2)COCc2cn(nn2)CC[C@@H]1Cc1ccc(Cl)cc1 | 5.93%
CO[C@@H]1CN(C)C(=O)c2ccc(NS(C)(=O)=O)cc2OC[C@@H](C)N(C(=O)CC2CC2)C[C@@H]1C | -7.78%
O=C(/C=C/c1ccc(Cl)cc1)Nc1ccc(Br)cn1 | 3.4%
COCCNc1nc(N)c([N+](=O)[O-])c(N2CCCCCC2)n1 | 52.3% (active)
CCCNC(=O)N(C)C[C@H]1Oc2cc(C3=CCCCC3)ccc2S(=O)(=O)N([C@H](C)CO)C[C@H]1C | -12.1%
NS(=O)(=O)c1ccc(CNC(=O)c2cc(S(=O)(=O)N3CCOCC3)ccc2N2CCCC2)cc1 | 46.1% (active)
CCOC(=O)c1c(NC(=O)C2CCN(S(=O)(=O)c3ccc(Cl)cc3)CC2)sc2c1CCCC2 | -4.47%
COc1ccc2c3c(n(C)c2c1)[C@H](CO)N(Cc1ccccc1Cl)CC31CN(C(=O)CN(C)C)C1 | 11.4%
COC(=O)c1c(C)oc(C)c1S(=O)(=O)Nc1ccc(C(C)C)cc1 | 52.6% (active)
CCCCCc1c(-c2ccc(OC)c(OC)c2)ncn1CCc1ccccc1OC | -29.6%
CC(C)NC(=O)N(C)C[C@@H]1OCCCC[C@H](C)Oc2ccc(NC(=O)Nc3ccccc3)cc2C(=O)N([C@H](C)CO)C[C@@H]1C | -11.5%
COc1ccc(NC(=O)C2Cc3c(-c4cccc(NC(C)=O)c4)ccnc3O2)cc1OC (stereo unspecified) | -7.03%
Cc1cc(N/C=C\C(=O)c2ccc(Cl)c(Cl)c2)no1 | 76.1% (active)
CCOC(=O)c1sc2nc(C)[nH]c(=O)c2c1C | 49.9% (active)

Source: PubChem BioAssay AID743287 (Broad Institute, 2014)
